Data on eleven molecules can be found in PubChem BioAssay (NCATS).

Records with an inconclusive call do not appear. The source holds several records for some structures; these can differ, active in one and inactive in another. Active and inactive are the calls of the source. The call rests on the fitted dose curve; in most records, active means well fitted cell-killing curve with a large enough effect; inconclusive means small, poorly fitted or top-dose-only effect, or effect the other way; inactive means flat fitted curve, though single readings scatter.
On the % scale 0 is the no-effect control and ±100 the full control effect; potency means the concentration at half of the fitted maximal effect.

In the first test the test system is SKOV3. As to the kind of experiment: Primary qHTS to identify gynecologic anti-cancer compounds using libraries of approved drugs and bioactive compounds (AID 1345084). Further: nearly all actives have a fitted effect of over 55% in size. Conditions: Gynecologic cancer cell panel viability, ATPlite luminescence, 48 h; series mostly up to 57.5 µM; activity change, negative = cytotoxicity: at the top concentration. The method in brief: (§1)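 ATP-based viability (ATPlite), 1,000 cells/well, 16 h pre-incubation, 48 h compound at 37 C, 5% CO2, 15 min RT before read.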
For the molecule `COC(=O)[C@@H]1[C@H]2C[C@H]3c4[nH]c5ccccc5c4CCN3C[C@@H]2CC[C@@H]1O`, the “activity change, negative = cytotoxicity” value is -8.13% (inactive).

In the case of `Cn1c(N2CCCCS2(=O)=O)nc(C(=O)NCc2ccc(F)cc2)c(O)c1=O`, the “activity change, negative = cytotoxicity” value is 1.35% (inactive).

On to `CCCNC(=O)NS(=O)(=O)c1ccc(Cl)cc1`, for which the Potency result is “inactive”.

Turning to `CCN(CC)CCNC(=O)c1ccc(N)cc1`, the Potency entry is “inactive”.

As for `Cc1ccc(Nc2cc(-c3cccc(N4C(=O)c5ccccc5C4=O)c3)ncn2)cc1NS(C)(=O)=O`, the “activity change, negative = cytotoxicity” value was -34.6% (inactive).

On to `CCOC(=O)C1=C(N)Oc2ccc(Br)cc2C1C(C#N)C(=O)OCC` (stereo unspecified), for which the Potency result is “inactive”.

Regarding `O=C(O)c1cc(-c2ccccc2)nc2ccccc12`, the Potency was 28.2 µM (active) and inactive.

On to `NC(N)=Nc1nc(CSCC/C(N)=N/S(N)(=O)=O)cs1`, for which the “activity change, negative = cytotoxicity” value is 0% (inactive).

Turning to `COc1ccccc1N1CCN(CCCNc2cc(=O)n(C)c(=O)n2C)CC1`, the Potency result is “inactive”.

The next test has as its system Tov-21-G. Described as above. Conditions: Gynecologic cancer cell panel viability, ATPlite luminescence, 48 h; series mostly up to 57.5 µM; activity change, negative = cytotoxicity: at the top concentration. The method in brief: as §1
Turning to `COC(=O)[C@@H]1[C@H]2C[C@H]3c4[nH]c5ccccc5c4CCN3C[C@@H]2CC[C@@H]1O`, the Potency entry was “inactive”.

`Cn1c(N2CCCCS2(=O)=O)nc(C(=O)NCc2ccc(F)cc2)c(O)c1=O`: the “activity change, negative = cytotoxicity” value was -1.12% (inactive).

As for `CC1CCC(C(=O)N(c2cc(C#CC(C)(C)C)sc2C(=O)O)C2CCC(O)CC2)CC1` (stereo unspecified), the “activity change, negative = cytotoxicity” value is 13.6% (inactive).

As for `CCCNC(=O)NS(=O)(=O)c1ccc(Cl)cc1`, the Potency result is “inactive”.

Regarding `CCN(CC)CCNC(=O)c1ccc(N)cc1`, the “activity change, negative = cytotoxicity” value was 3.06% (inactive).

For the molecule `Cc1ccc(Nc2cc(-c3cccc(N4C(=O)c5ccccc5C4=O)c3)ncn2)cc1NS(C)(=O)=O`, the “activity change, negative = cytotoxicity” value is -24.8% (inactive).

`Cc1cccc(C)c1OCC(C)N` (stereo unspecified): the “activity change, negative = cytotoxicity” value is 5.49% (inactive).

As to `CCOC(=O)C1=C(N)Oc2ccc(Br)cc2C1C(C#N)C(=O)OCC` (stereo unspecified), the Potency result is “inactive”.

On to `O=C(O)c1cc(-c2ccccc2)nc2ccccc12`, for which the “activity change, negative = cytotoxicity” value was -0.664% (inactive).

As to `NC(N)=Nc1nc(CSCC/C(N)=N/S(N)(=O)=O)cs1`, the “activity change, negative = cytotoxicity” value is -0.443% (inactive).

In the case of `COc1ccccc1N1CCN(CCCNc2cc(=O)n(C)c(=O)n2C)CC1`, the Potency entry was “inactive”.

Another test relates to Tov112D. The test is described as above. The conditions noted are these: Gynecologic cancer cell panel viability, ATPlite luminescence, 48 h; series mostly up to 57.5 µM; activity change, negative = cytotoxicity: at the top concentration. The method in brief: as §1
Consider `COC(=O)[C@@H]1[C@H]2C[C@H]3c4[nH]c5ccccc5c4CCN3C[C@@H]2CC[C@@H]1O`, for which the Potency entry was “inactive”.

For `Cn1c(N2CCCCS2(=O)=O)nc(C(=O)NCc2ccc(F)cc2)c(O)c1=O`, the “activity change, negative = cytotoxicity” value is -1.4% (inactive).

As to `CC1CCC(C(=O)N(c2cc(C#CC(C)(C)C)sc2C(=O)O)C2CCC(O)CC2)CC1` (stereo unspecified), the “activity change, negative = cytotoxicity” value is 0.671% (inactive).

Consider `CCCNC(=O)NS(=O)(=O)c1ccc(Cl)cc1`, for which the Potency result is “inactive”.

Turning to `CCN(CC)CCNC(=O)c1ccc(N)cc1`, the Potency result was “inactive”.

Take `Cc1ccc(Nc2cc(-c3cccc(N4C(=O)c5ccccc5C4=O)c3)ncn2)cc1NS(C)(=O)=O`: the “activity change, negative = cytotoxicity” value is -24.2% (inactive).

`Cc1cccc(C)c1OCC(C)N` (stereo unspecified): the “activity change, negative = cytotoxicity” value is 1.98% (inactive).

`CCOC(=O)C1=C(N)Oc2ccc(Br)cc2C1C(C#N)C(=O)OCC` (stereo unspecified): the Potency entry was “inactive”.

Regarding `O=C(O)c1cc(-c2ccccc2)nc2ccccc12`, the Potency entry was “inactive”.

Regarding `NC(N)=Nc1nc(CSCC/C(N)=N/S(N)(=O)=O)cs1`, the “activity change, negative = cytotoxicity” value is 3.66% (inactive).

Regarding `COc1ccccc1N1CCN(CCCNc2cc(=O)n(C)c(=O)n2C)CC1`, the Potency result was “inactive”.
